Sampled rows, rich in hits. Any-hit rate of the full collection: about 6.6%.
RGS4 inh = Inhibitors of Regulator of G Protein Signaling (RGS) 4: qHTS; AID 504845, 2011; Potency, µM (top dose mostly 114 µM), for inactives: at the top dose activity change, negative = inhibition, usual class: inhibitors; 390,000 compounds, 0.039% hits; Transcreener GDP fluorescence polarization, RGS4-accelerated GTP hydrolysis; note: % is set by controls: 0 for no effect and ±100 for the full control effect; nearly all actives have a fitted effect of over 75% in size
Target sequence (P49798 whole entry, looked up): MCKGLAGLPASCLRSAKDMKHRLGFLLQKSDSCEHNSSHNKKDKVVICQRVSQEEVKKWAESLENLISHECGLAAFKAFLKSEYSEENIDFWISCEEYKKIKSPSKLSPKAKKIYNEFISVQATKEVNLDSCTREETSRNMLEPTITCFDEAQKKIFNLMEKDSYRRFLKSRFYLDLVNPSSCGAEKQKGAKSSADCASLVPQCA
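MLSMR compounds (23 nl, pin-transferred) preincubated 10 min at room temperature with a 500nM (2x) first reagent, then RGS4 at 900nM (2x) plus Transcreener GDP mix added; fluorescence polarization (620/688 nm) read before and after 90 min at 30 °C.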
TSG101-PTAP inh = qHTS Assay for Iinhibitors of HIV-1 Budding by Blocking the Interaction of PTAP/TSG101. Fluorescence polarization, FITC-PTAP peptide / Tsg101 binding. Potency, µM (doses to about 115 µM), for inactives: at the top dose activity change, negative = inhibition, usual class: inhibitors. 340,000 tested, under 10 active; active = well fitted inhibition curve with a large enough effect in the main read-out, with a control signal flat, not every such curve was filed as active; inconclusive = small, poorly fitted or top-dose-only effect, or effect the other way, or a change in a side signal; inactive = no such curve, though single readings can be large or run the other way; note: % of control where 0% means no effect
Target sequence (Q99816 whole entry, looked up): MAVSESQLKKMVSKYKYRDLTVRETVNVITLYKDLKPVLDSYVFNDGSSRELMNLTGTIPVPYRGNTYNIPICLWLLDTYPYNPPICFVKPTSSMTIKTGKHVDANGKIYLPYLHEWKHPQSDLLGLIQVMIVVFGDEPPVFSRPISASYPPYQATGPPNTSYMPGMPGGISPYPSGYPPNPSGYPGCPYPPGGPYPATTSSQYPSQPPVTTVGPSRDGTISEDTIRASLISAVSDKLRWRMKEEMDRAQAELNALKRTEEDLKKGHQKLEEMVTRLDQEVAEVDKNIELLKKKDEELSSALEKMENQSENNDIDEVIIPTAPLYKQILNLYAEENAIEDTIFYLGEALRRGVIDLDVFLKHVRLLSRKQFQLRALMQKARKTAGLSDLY
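Tsg101 binding domain (10 uM final) was mixed with compound and a FITC-labeled PTAP peptide (50 nM final) in HEPES pH 7.5 buffer with NaCl, Tween 20, EDTA and TCEP; fluorescence polarization was read after 20 min at r.t.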
SW480 rereplic = A quantitative high throughput screen for small molecules that induce DNA re-replication in SW480 colon adenocarcinoma cells. SW480 DNA re-replication, Hoechst DNA content imaging, 48 h. Potency, µM (top dose mostly 46.1 µM), without a hit: at the highest dose re-replication activation, actives largely listed as activators. 340,000 compounds, 1.8% hits. AID 624297, 2012; note: % of control where 0% means no effect; nearly all actives have a fitted effect of over 55% in size
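Hoechst fluorescence of nuclei (405 nm excitation, 500-530 nm emission) measured by plate-scanning imager after 48 hr compound exposure at 37 C; re-replication scored as increased number of nuclei with elevated intensity.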
KB-3-1 tox = qHTS assay for MDR1-selective chemotherapeutics: Primary screen using the parental adenocarcinoma cell KB-3-1. Potency, µM (series often up to 46.1 µM), hits mostly cytotoxic. KB-3-1 viability, CellTiter-Glo ATP luminescence, 72 h. 400,000 compounds, 1.4% hits; note: % is set by controls: 0 for no effect and ±100 for the full control effect; nearly all actives have a fitted effect of over 60% in size
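Parental KB-3-1 viability, qHTS format: 72 h compound exposure, 37 °C; CellTiter-Glo; media-only wells and DMSO plates as controls; concentration-effect fits on corrected data.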
MCF10A rereplic = A quantitative high throughput screen for small molecules that induce DNA re-replication in MCF 10a normal breast cells | MCF 10A DNA re-replication, Hoechst nuclear intensity, 48 h | Potency, µM (series often up to 46.1 µM), for the others: top-dose activity, positive = re-replication, usual class: activators | 350,000 compounds, 2.9% hits; note: % of control where 0% means no effect; nearly all actives have a fitted effect of over 50% in size
KB-V1 cytotox = qHTS assay for MDR1-selective chemotherapeutics: Primary screen using the drug-selected MDR subline cells KB-V1. 400,000 compounds, 3.4% hits. Potency, µM (top dose mostly 46.1 µM), usual class: cytotoxic. KB-V1 MDR cells viability, CellTiter-Glo, 72 h; note: % is set by controls: 0 for no effect and ±100 for the full control effect; nearly all actives have a fitted effect of over 60% in size
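Potencies derive from concentration-effect curves fitted to normalized luminescence (CellTiter-Glo) of KB-V1 cells treated for 72 h at 37 degrees C in phenol-red-free DMEM containing 10% FBS.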
Active calls of the source: *; i = inactive; u = inconclusive; x = no result given; [ ] = remark or other dose. Unless noted, calls come from the whole dose curve; as a rule, active = well fitted curve in the direction sought with a large enough effect; inconclusive = small, poorly fitted or top-dose-only effect, or another doubt; inactive = no such curve, though single readings can be large; an effect the other way counts as inactive or inconclusive. Potency is the fitted concentration of half-maximal effect.

SMILES	RGS4 inh	TSG101-PTAP inh	SW480 rereplic	KB-3-1 tox	MCF10A rereplic	KB-V1 cytotox
Nc1c(C(=O)NC2CCCC2)c2nc3ccccc3nc2n1N	-23.7%	-6.3%	1.8%	i	u	i
Cc1nnc(NC(=O)CSCc2cc(=O)c3ccccc3[nH]2)s1	4.6%	x	x	i	x	i
O=C(CSc1nc2c([nH]c3ccccc32)c(=O)n1-c1cccc(Cl)c1)N1CCc2ccccc21	-12.2%	x	x	i	x	i
Cc1cc2oc3c(c(=O)c2cc1C)C(c1cccc(Br)c1)N(Cc1ccco1)C3=O (stereo not given)	-30.5%	-2.8%	-18.7%	i	10µM*	i
COc1ccc2cnn(CCOc3cc(C)ccc3C(C)C)c(=O)c2c1OC	-6.6%	-0.3%	u	i	u	6.51µM*
N#Cc1c(Nc2ccccc2C(F)(F)F)s[nH]c1=O	u	-1.7%	u	i	18.4µM*	i
O=C(Nc1ccc(S(=O)(=O)NCCc2ccccc2)cc1)c1ccc(Br)o1	19.2%	-8.1%	2.9%	i	14.0%	10.3µM*
COc1ccc(CCNC(=O)c2cnc3sc(N4CCOCC4)nn3c2=O)cc1	18.8%	x	x	i	x	i
CN(C)CC(CCCCC(CN(C)C)C(=O)c1ccccc1)C(=O)c1ccccc1 (stereo not given)	-18.6%	0.0%	10.3µM*	u	u	i
CCN(CC)CCn1c(NC(=O)c2ccc(C(F)(F)F)cc2)nc2ccccc21	-18.8%	0.4%	0.5%	i	20.6µM*	i
O=C(NNC(=S)Nc1ccc(F)cc1)c1cccc([N+](=O)[O-])c1	-25.1%	-2.2%	-4.3%	i	-2.5%	i
OC[C@@H]1[C@@H](c2ccc(Cl)cc2)C(c2ccccc2)=NN1c1ccccc1	-9.1%	1.2%	23.1µM*	i	2.06µM*	i
Cc1cccc(-c2noc(CCCC(=O)N3CCOCC3)n2)c1	-31.7%	-3.3%	-7.8%	i	3.2%	20.6µM*
CCc1cc(Cn2nc(-c3ccccc3)cc2C(=O)NCc2cccc(Br)c2)on1	-14.1%	-0.6%	12.7%	u	u	23.1µM*
CN(C)S(=O)(=O)c1ccc(-c2csc(N/N=C/c3ccco3)n2)cc1	-12.0%	-4.3%	-10.2%	u	u	u
Cc1cc(C(=O)N/N=C/c2cc([N+](=O)[O-])ccc2O)c2ccccc2n1	-2.7%	-0.5%	16.4µM*	i	12.7%	u
CCN(C(=O)CSc1ccc2ccccc2n1)C1CCCCC1	-26.4%	-3.0%	2.6%	u	u	18.4µM*
Cc1ccccc1-n1c(C)cc(/C=C2/C(=N)N3C(c4ccccc4)=CSC3=NC2=O)c1C	-42.0%	4.8%	14.1µM*	u	u	u
CCOc1cc(C2c3c(oc4cc(C)c(Cl)cc4c3=O)C(=O)N2Cc2ccco2)ccc1O (stereo not given)	-20.0%	-2.7%	5.4%	u	u	1.84µM*
CCc1ccc(S(=O)(=O)Nc2ccc(O)c3c(=O)cc(-c4ccccc4Cl)oc23)cc1	10.8%	-3.1%	5.1%	i	-30.9%	i
Cn1c(=O)c2c(nc(NCCCO)n2CCc2ccccc2)n(C)c1=O	-45.0%	-4.1%	-7.6%	i	-3.8%	i
CCC(=O)c1ccc(N2CCN(C(=O)c3ccc(Br)cc3)CC2)c(F)c1	23.7%	-3.0%	-1.4%	i	4.3%	14.6µM*
CC(C)Cn1nc(NC(=O)c2ccco2)c2cc3ccccc3nc21	-42.0%	-3.2%	16.4µM*	u	u	u
CCn1c(C)c(C2=CCN(S(=O)(=O)c3ccc(C)cc3)CC2)c2ccccc21	9.7%	-0.8%	2.8%	u	u	16.4µM*
O=C(Nc1nnc(S(=O)(=O)N2CCCc3ccccc32)s1)c1cccc(Cl)c1	-8.3%	x	x	i	x	i
SMILES	RGS4 inh	TSG101-PTAP inh	SW480 rereplic	KB-3-1 tox	MCF10A rereplic	KB-V1 cytotox
Cc1ccccc1CNC(=O)c1ccc2nc(SCc3ccc(F)cc3)n(C)c2c1	8.1%	x	x	i	x	i
CC1(C)CC2CC(C)(CN2C(=O)c2cc(-c3ccc(O)cc3)on2)C1 (stereo not given)	15.0%	-7.3%	1.7%	i	u	i
CCCN=C(C)c1c(-c2ccccc2)[nH]n(-c2nc3ccccc3s2)c1=O	2.9%[56.9 µM]	-7.6%	11.1%	i	26.8%	8.2µM*
CCOc1ccccc1N(C)C(=O)Cn1cnc2onc(-c3ccc(F)cc3)c2c1=O	-30.8%	x	x	i	x	u
CCCCC(=O)Nc1ccnc(-c2cccnc2)n1	-28.6%	-11.5%	-10.7%	i	3.9%	16.4µM*
O=[N+]([O-])c1ccccc1SNc1ccccc1	x	x	x	i	x	i
CCN(C(=O)CSc1nc2nc(C)cc(C)n2n1)c1cccc(C)c1	7.0%	x	3.9%	i	-8.7%	23.1µM*
O/N=C/c1ccc(OCc2ccccc2)c(Br)c1	-51.9%	-1.2%	u	u	25.9µM*	11.6µM*
CCC(C)(C)n1nnnc1CN(Cc1cccs1)Cc1cc2cc(OC)ccc2[nH]c1=O	-2.0%	-11.2%	-1.9%	i	u	i
Cc1cc(C)n2nc(SCC(=O)Nc3ccccc3)nc2n1	22.1%	0.9%	-1.0%	i	1.0%	u
O=C(Nc1cccn(Cc2c(Cl)cccc2Cl)c1=O)c1ccccc1Cl	-22.5%	-0.1%	1.5%	u	16.1%	5.8µM*
COc1ccc(NS(=O)(=O)c2ccc3c(c2)CCCN3C(=O)C2CCC2)cc1OC	-2.3%	x	x	2.59µM*	x	u
Cn1c(-c2sc3ccccc3c2Cl)n[nH]c1=S	-17.7%	-5.1%	-3.4%	20.6µM*	-0.3%	16.4µM*
O=C(COC(=O)c1ccccc1)Nc1ccc2[nH]c(=O)[nH]c2c1	-14.3%	-14.7%	-113.6%	i	u	u
O=C(Oc1c(Cl)cc(Cl)c2cccnc12)c1ccco1	12.6%	-7.4%	u	u	20.6µM*	2.06µM*
Cc1ccc(C)c(S(=O)(=O)N2CCCOC2CNC(=O)C(=O)NCCc2ccccc2)c1 (stereo not given)	-22.7%	-1.1%	u	i	u	u
Cc1oc2c(cc(NS(=O)(=O)c3ccc(Cl)cc3)c3ccccc32)c1C(=O)O	-28.5%	-5.4%	-11.1%	i	u	i
Cc1ccsc1CCN1C(=O)N(c2ccc(F)cc2)C(=O)C1CC(=O)Nc1ccccc1 (stereo not given)	9.7%	x	x	i	x	i
Cc1ccccc1OCc1occc1C(=O)Nc1cccc(-n2cnnn2)c1	-25.7%	2.8%	-2.5%	16.4µM*	-5.6%	u

Source: PubChem BioAssay
